PubChem BioAssay (NCI)
This is part of a sample that, as a whole, favours compounds with a hit. Of some 83,000 tested, about 20% had one in any assay.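 Note: values are percent growth. 100 is the growth of untreated cells, values between 100 and 0 indicate rising inhibition; between -100 and 0 indicates cell death.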 Calls of active or inactive are those of the source. The calls were made as follows: active = growth percent below 10; inactive = the rest.

How the values were obtained:
Test in all cases: NCI-60 one-dose screen, 48 h (100 = growth as untreated, 0 = no growth, -100 = all killed)
Conditions in all cases: 10 µM unless noted
SK-MEL-2 melanoma = test system: SK-MEL-2 melanoma
SN12C renal = test system: SN12C renal
UO-31 renal = test system: UO-31 renal
TK-10 renal = test system: TK-10 renal
ACHN renal = test system: ACHN renal
CAKI-1 renal = test system: CAKI-1 renal
A498 renal = test system: A498 renal
CCRF-CEM leukemia = test system: CCRF-CEM leukemia
MOLT-4 leukemia = test system: MOLT-4 leukemia
EKVX NSCLC = test system: EKVX NSCLC

Measured: growth

O=C(O)c1ccccc1Oc1cc(-c2ccco2)nc(OCCN2CCOCC2)n1
inactive: SK-MEL-2 melanoma 100% | SN12C renal 97.3% | UO-31 renal 87.6% | TK-10 renal 97.4% | ACHN renal 107% | CAKI-1 renal 96.2% | A498 renal 104% | CCRF-CEM leukemia 94.2% | MOLT-4 leukemia 101%

C=CCN1C(=O)/C(=c2\sc3n(c2=O)C2C(NN=3)N(CC)C(=O)N2CC)c2ccccc21 (stereo unspecified)
inactive: SK-MEL-2 melanoma 46.5% | SN12C renal 35.8% | UO-31 renal 48.3% | TK-10 renal 60.6% | ACHN renal 37.6% | CAKI-1 renal 43.2% | A498 renal 10.7% | CCRF-CEM leukemia 12.8% | MOLT-4 leukemia 19.1%

CC1OC(n2c3ccccc3c3c4c(c5c6ccccc6[nH]c5c32)C(=O)N(CCN[C@H]2CCC[C@@H]2N)C4=O)CC(O)C1O (stereo partly specified)
active: MOLT-4 leukemia 7.62%
inactive: SK-MEL-2 melanoma 74.5% | SN12C renal 17.9% | UO-31 renal 66.8% | TK-10 renal 52.8% | ACHN renal 45.6% | CAKI-1 renal 85.7% | A498 renal 77.9% | CCRF-CEM leukemia 27.1%

COc1cccc(-c2nc3sccn3c2-c2ccnc(NCCN3CCCNS3(=O)=O)n2)c1
inactive: SK-MEL-2 melanoma 86.3% | SN12C renal 60.8% | UO-31 renal 70.7% | TK-10 renal 115% | ACHN renal 48.4% | CAKI-1 renal 44.6% | A498 renal 108% | CCRF-CEM leukemia 68.1% | MOLT-4 leukemia 87.5%

CN1C(=O)NC(Cc2c[nH]c3c(Cl)cccc23)C1=O (stereo unspecified)
inactive: SK-MEL-2 melanoma 106% | SN12C renal 101% | UO-31 renal 78.5% | TK-10 renal 147% | ACHN renal 99.3% | CAKI-1 renal 125% | A498 renal 106% | CCRF-CEM leukemia 113% | MOLT-4 leukemia 111%

CCOC(OCC)c1cnc2nc(NC(C)=O)[nH]c(=O)c2n1
inactive: SK-MEL-2 melanoma 95.4% | SN12C renal 101% | UO-31 renal 82.6% | TK-10 renal 104% | ACHN renal 103% | CAKI-1 renal 102% | A498 renal 73% | CCRF-CEM leukemia 107% | MOLT-4 leukemia 103%

CCCCCCCCCCCC1=NC(C)(C)CN1CCO
inactive: SK-MEL-2 melanoma 87.8% | SN12C renal 72.6% | UO-31 renal 68.3% | TK-10 renal 92.6% | ACHN renal 78.2% | CAKI-1 renal 75% | A498 renal 95.4% | CCRF-CEM leukemia 23.5%

CS(=O)(=O)c1ccc(C(=O)N/N=C/c2ccccc2Cl)cc1
inactive: SK-MEL-2 melanoma 104% | SN12C renal 98.3% | UO-31 renal 84.3% | TK-10 renal 110% | ACHN renal 108% | CAKI-1 renal 97.8% | A498 renal 91.3% | CCRF-CEM leukemia 108% | MOLT-4 leukemia 67.7%

N=C(N)c1ccc(NCCNc2ccc(C(=N)N)cc2)cc1
active: CCRF-CEM leukemia -71.7% | MOLT-4 leukemia -52.9%
inactive: SK-MEL-2 melanoma 97.3% | SN12C renal 46% | UO-31 renal 87.2% | TK-10 renal 111% | ACHN renal 85.5% | CAKI-1 renal 74.3% | A498 renal 90.2%

COc1ccccc1-[n+]1cc(-c2ccc(-c3ccccc3)cc2)n2c1CCCCC2
inactive: UO-31 renal 74.7% | ACHN renal 32.5% | CAKI-1 renal 72.6% | CCRF-CEM leukemia 17.2%
active: SK-MEL-2 melanoma -27% | SN12C renal 0.949% | TK-10 renal 7.69% | A498 renal 9.77% | MOLT-4 leukemia 9.4%

COc1cc2c(cc1OC)-c1cc(OC)c(OC)cc1C(CN(C)C)C2 (stereo unspecified)
inactive: SK-MEL-2 melanoma 29% [100 µM] | SN12C renal 43.7% [100 µM] | UO-31 renal 68.1% [100 µM] | TK-10 renal 65.7% [100 µM] | ACHN renal 44.6% [100 µM] | CAKI-1 renal 11.6% [100 µM] | A498 renal 52.6% [100 µM] | MOLT-4 leukemia 103% [100 µM]

CC(C)C/C=C/C=C/C(=O)N[C@@H](CC(N)=O)C(=O)N[C@@H]1C(=O)N[C@H](c2ccc(O)cc2)C(=O)N[C@H](CCCN)C(=O)N[C@H]([C@@H](C)O)C(=O)N[C@H](c2ccc(O)cc2)C(=O)N[C@H](c2ccc(O)cc2)C(=O)N[C@H]([C@H](C)O)C(=O)N[C@H](Cc2ccccc2)C(=O)N[C@H](CCCN)C(=O)N[C@H](c2ccc(O[C@H]3O[C@@H](CO)[C@@H](O)[C@@H](O)[C@H]3O[C@@H]3O[C@H](CO)[C@H](O)[C@H](O)[C@@H]3O)cc2)C(=O)N[C@H]([C@H](C)O)C(=O)N[C@H](c2ccc(O)cc2)C(=O)NCC(=O)N[C@H](CC(C)C)C(=O)N[C@H](C)C(=O)N[C@H](c2ccc(O)c(Cl)c2)C(=O)O[C@@H]1C(N)=O
inactive: SK-MEL-2 melanoma 88.2% | EKVX NSCLC 92.7% | UO-31 renal 118% | TK-10 renal 74.5% | ACHN renal 111% | CAKI-1 renal 97.1% | A498 renal 199% | MOLT-4 leukemia 38.8%

COc1ccc(-c2ccc(-c3ccc(C(=N)N)s3)s2)cc1
active: SK-MEL-2 melanoma -78.4% | SN12C renal -51.8% | UO-31 renal -71.4% | TK-10 renal -90.7% | ACHN renal -92.8% | CAKI-1 renal -82.8% | A498 renal -73.9% | MOLT-4 leukemia -56.2%

N=C(N)c1ccc(-c2ccc(-c3cccs3)s2)cc1F
active: SK-MEL-2 melanoma -80.2% | UO-31 renal -89.7% | TK-10 renal -94.3% | ACHN renal -84.5% | A498 renal -92.7% | MOLT-4 leukemia -55.5%

N=C(N)c1ccc(-c2ccc(-c3ccco3)o2)cc1F
active: SK-MEL-2 melanoma -66.8% | UO-31 renal -57.2% | TK-10 renal 7.98% | MOLT-4 leukemia 0.311%
inactive: SN12C renal 39.8% | ACHN renal 12.2% | A498 renal 11.6%

COc1ccc(-n2nc(C(=O)Nc3ccc(F)cc3)nc2-c2cc(OC)c(OC)c(OC)c2)cc1
inactive: SK-MEL-2 melanoma 102% | SN12C renal 92.4% | UO-31 renal 51.6% | TK-10 renal 112% | ACHN renal 89.8% | A498 renal 66.6% | CCRF-CEM leukemia 83.2% | MOLT-4 leukemia 69.9%

C[N+](C)(C)CCCCCCCCCC[N+](C)(C)C
inactive: EKVX NSCLC 96.3% | SN12C renal 85.9% | UO-31 renal 96.1% | ACHN renal 112% | CAKI-1 renal 104% | A498 renal 123% | CCRF-CEM leukemia 72.4% | MOLT-4 leukemia 99.4%

O=C(CC(=O)c1ccccc1F)Nc1ccc([N+](=O)[O-])cc1
inactive: SK-MEL-2 melanoma 84% | SN12C renal 85.3% | UO-31 renal 89.3% | TK-10 renal 91.7% | ACHN renal 100% | CAKI-1 renal 106% | A498 renal 109% | MOLT-4 leukemia 93.3%

O=C(Nc1cccc(-n2ccc3c(NC(=O)c4ccccc4)nccc32)c1)c1ccc(Cl)c(Cl)c1
active: EKVX NSCLC -33.3% | UO-31 renal -78.1% | ACHN renal -75.9% | CAKI-1 renal -71.7% | A498 renal -2.71% | CCRF-CEM leukemia -41.6%

CCCCCCCCCCCCCC
inactive: EKVX NSCLC 95.2% | UO-31 renal 98.6% | ACHN renal 111% | CAKI-1 renal 98.9% | CCRF-CEM leukemia 90.4% | MOLT-4 leukemia 111%

ClCCn1cnc2c(SCc3ccccc3Cl)ncnc21
inactive: EKVX NSCLC 66.8% | SN12C renal 44.8% | TK-10 renal 34.4% | ACHN renal 38.4% | CAKI-1 renal 47.6% | A498 renal 39% | CCRF-CEM leukemia 24.2%
active: MOLT-4 leukemia -28%

Cc1cc2nc(CN)[nH]c2cc1C
inactive: SK-MEL-2 melanoma 110% | SN12C renal 111% | UO-31 renal 101% | TK-10 renal 104% | ACHN renal 112% | CAKI-1 renal 108% | A498 renal 98.7% | MOLT-4 leukemia 102%

ClC1=NC(Cl)C(Cl)=N/C1=N\c1ncn[nH]1 (stereo unspecified)
inactive: SN12C renal 26.3% | A498 renal 121%
active: SK-MEL-2 melanoma -5.62% | UO-31 renal -81.7% | TK-10 renal -75.9% | ACHN renal -92.4% | CAKI-1 renal -75.9% | MOLT-4 leukemia -52.2%

NC(=O)c1ccc[n+](Cc2ccccc2)c1
inactive: SK-MEL-2 melanoma 110% | UO-31 renal 93.8% | TK-10 renal 108% | ACHN renal 103% | CAKI-1 renal 97.9% | A498 renal 74.5% | CCRF-CEM leukemia 93.9% | MOLT-4 leukemia 49%

COc1ccc(/C=N/NC(N)=S)c(OC)n1
inactive: SK-MEL-2 melanoma 94% | SN12C renal 98.5% | UO-31 renal 95.2% | TK-10 renal 112% | ACHN renal 100% | CAKI-1 renal 113% | A498 renal 99.1% | MOLT-4 leukemia 90.8%

COC(=O)[C@@H](Cc1c[nH]c2ccccc12)NC(=O)/C=C/c1ccccc1
inactive: SK-MEL-2 melanoma 16.6% | SN12C renal 50.7% | UO-31 renal 36.8% | TK-10 renal 54.1% | ACHN renal 39.2% | CAKI-1 renal 31.7% | MOLT-4 leukemia 24.1%
active: A498 renal -9.95%

O=C1c2cccc3cccc(c23)C(=O)N1CCCCCCCCCCN1C(=O)c2cccc3cccc(c23)C1=O
inactive: SK-MEL-2 melanoma 93.6% | SN12C renal 100% | UO-31 renal 99.4% | TK-10 renal 121% | ACHN renal 96.2% | CAKI-1 renal 98% | A498 renal 105% | MOLT-4 leukemia 107%

N/C(=N\O)c1ncc(-c2ccc(C(F)(F)F)cc2)c(NC2CCCCCC2)n1
active: SK-MEL-2 melanoma -90.6% [100 µM] | SN12C renal -91.3% [100 µM] | UO-31 renal -92.1% [100 µM] | TK-10 renal -69.5% [100 µM] | ACHN renal -64.3% [100 µM] | CAKI-1 renal -76.4% [100 µM] | A498 renal -90.1% [100 µM] | MOLT-4 leukemia -61.3% [100 µM]

CCN(C(=O)CCl)C(C)(C)C(SSSC(c1ccc(Cl)cc1)C(C)(C)N(CC)C(=O)CCl)c1ccc(Cl)cc1 (stereo unspecified)
inactive: SK-MEL-2 melanoma 78.5% | SN12C renal 88.3% | UO-31 renal 66.9% | TK-10 renal 101% | ACHN renal 78.2% | CAKI-1 renal 29.1% | A498 renal 98.8% | MOLT-4 leukemia 36.9%

O=[N+]([O-])c1ccc(Sc2nc(Cl)nc(NC3CCCC3)n2)cc1
active: SK-MEL-2 melanoma -91.7% [100 µM] | SN12C renal -88.9% [100 µM] | UO-31 renal -83.7% [100 µM] | TK-10 renal -96.7% [100 µM] | ACHN renal -100% [100 µM] | CAKI-1 renal -91.4% [100 µM] | A498 renal -94.2% [100 µM] | MOLT-4 leukemia -30.1% [100 µM]

COC(=O)[C@H](Cc1cn(C)cn1)NC(=O)[C@H](CC(C)C)NC(=O)Nc1cc(C(F)(F)F)cc(C(F)(F)F)c1
active: SK-MEL-2 melanoma -95.4% [100 µM] | UO-31 renal -96.7% [100 µM] | TK-10 renal -98.5% [100 µM] | ACHN renal -100% [100 µM] | CAKI-1 renal -99.2% [100 µM] | A498 renal -93.8% [100 µM] | MOLT-4 leukemia -57.2% [100 µM]

O=S(=O)(Nc1ccc2ccccc2c1)N1CCCCC1
active: SK-MEL-2 melanoma 8.41%
inactive: UO-31 renal 25% | TK-10 renal 86.8% | ACHN renal 63.7% | CAKI-1 renal 44% | A498 renal 27% | MOLT-4 leukemia 64.5%
